Out of some 360,000 compounds screened, about 11,000 (3.1%) were called active. Inconclusive results (about 2%) are left out. The sample holds actives, similar compounds and a random draw of the others, so the mix is not that of the screen. Cut-off read from the data, not from the text of the source: active = fluorescence intensity above about 16000; inconclusive = no clear call, values can overlap the other calls; inactive = below that.
Experiment: compound fluorescence in toxin protease inhibitor counterscreen, primary screen, artefact control for toxin protease inhibitor project, biochemical, multiplex microsphere, HTS (AID 624483)
Details: compound autofluorescence counterscreen, microsphere flow cytometry; hits give high values

| Compound | fluorescence intensity |
| --- | --- |
| COc1ccc(S(=O)(=O)N2CCCC2)c(C)c1C | 16000 (inactive) |
| Cc1nn(-c2ccccc2)c2[nH]c(C(F)(F)F)cc(=O)c12 | 4600 (inactive) |
| Cc1ccc(CNC(=O)c2ccc3c(c2)S(=O)(=O)c2ccccc2C3=O)cc1 | 3750 (inactive) |
| COc1cccc(C(=O)NNC(=O)c2ccccc2Br)c1 | 16700 (active) |
| CCCOc1cc(C)c(S(=O)(=O)n2nnc3ccccc32)cc1C | 16800 (active) |
| O=C(c1ccc(CN2CCOCC2)cc1)N1CCN(c2ccccc2F)CC1 | 3620 (inactive) |
| COc1ccccc1N(C)S(=O)(=O)c1ccc(C(=O)NC2CCCCCC2)cc1 | 5030 (inactive) |
| CCCc1nc(-c2ccccc2O)n(-c2ccccc2)n1 | 3640 (inactive) |
| CCOC(=O)[C@H]1Nc2ccc(Cl)cc2[C@@H]2[C@H]1C1CC(c3ccccc31)N2C(=O)OCc1ccccc1 (some centres not stated) | 4370 (inactive) |
| CCC(C)[C@H](NC(=O)N1c2ccccc2NC(=O)[C@@H]1C(C)C)C(=O)N[C@@H](Cc1ccccc1)C(=O)O (some centres not stated) | 3920 (inactive) |
| CC(=O)N1CCN(C(=O)c2cc(-c3ccc(C)o3)nc3ccccc23)CC1 | 7930 (inactive) |
| O=C(/C=C/NCc1ccc(F)cc1)c1ccccc1 | 2490 (inactive) |
| CCOC(=O)c1c(CN2CCOCC2)n(-c2ccccc2)c2ccc(O)cc12 | 16500 (active) |
| COc1ccccc1CSc1ncc(-c2ccc([N+](=O)[O-])cc2)[nH]1 | 2560 (inactive) |
| CN(C)N1C(N)=C(C#N)C(c2ccc(Br)cc2)C2=C1CCCC2=O (configuration not stated) | 4350 (inactive) |
| Cc1cccc(NS(=O)(=O)c2cccc(C(=O)NNC(=O)c3ccccc3O)c2)c1 | 3510 (inactive) |
| COCCCn1c(=O)/c(=C/c2ccccc2OC(C)C)s/c1=C(\C#N)C(=O)Nc1ccc(C(=O)O)cc1 | 4090 (inactive) |
| Cc1occc1C(=O)Nc1nnc(C2CCCCC2)s1 | 22300 (active) |
| Cn1cccc1C1(C(F)(F)F)NCCNC1=O (configuration not stated) | 20400 (active) |
| Cc1ccc2[nH]c(=O)c(CN(CCCN(C)C)C(=O)Nc3cccc(Cl)c3)cc2c1 | 21500 (active) |
| CCn1c2ccccc2c2cc(NC(=O)COC(=O)c3cc(S(=O)(=O)N4CCCCC4)ccc3Cl)ccc21 | 1830 (inactive) |
| CC(C)c1ccc(CC(=O)N2CCC2(C)C(=O)NS(=O)(=O)c2ccc(C(C)(C)C)cc2)cc1 (configuration not stated) | 2850 (inactive) |
| CCOC(=O)CSc1nnc(CNC(=O)c2cccs2)n1-c1cc(OC)ccc1OC | 9680 (inactive) |

| Compound | fluorescence intensity |
| --- | --- |
| O=C(CN1CCN(Cc2ccccc2)CC1)NC(c1ccccc1)c1ccccc1 | 4580 (inactive) |
| CC(=O)Nc1cncc(-c2ccccc2CO)n1 | 3670 (inactive) |
| CCOC(=O)c1c(-c2ccccc2)oc2cc(Br)c(O)c(C=O)c12 | 3500 (inactive) |
| CCCn1nc2cc(C(=O)NCc3ccccc3)ccc2c1OCC | 4050 (inactive) |
| Cc1cccc(C)c1-n1nnnc1C(CCc1ccccc1)N1CCN(C/C=C/c2ccccc2)CC1 (configuration not stated) | 5940 (inactive) |
| CCS(=O)(=O)c1ccc2oc(SCC(=O)N3c4ccccc4CC3C)nc2c1 (configuration not stated) | 8960 (inactive) |
| CCN(c1ccccc1)S(=O)(=O)c1ccc(NC(=O)C(C)(C)C)cc1 | 23900 (active) |
| CC1CCC(NS(=O)(=O)c2ccc3c(c2)CC(=O)N3)CC1 (configuration not stated) | 6000 (inactive) |
| Cc1ccc(C(=O)OCC(=O)NCc2ccc3c(c2)OCO3)s1 | 3100 (inactive) |
| Cc1ccc(SCCSc2ncccn2)cc1 | 4180 (inactive) |
| CN(Cc1ccccc1)C(=O)[C@@H]1CCCN1C(=O)[C@@H]1CCCN1C(=O)c1c(F)cccc1F | 5720 (inactive) |
| CCC1(C)Cc2c(sc3nnn(CC(=O)Nc4ccc(Cl)cc4)c(=O)c23)CO1 (configuration not stated) | 22700 (active) |
| CCCCCCCCOC1OC(CO)C(O)C(O)C1NC(C)=O (configuration not stated) | 4290 (inactive) |
| COc1ccc(S(=O)(=O)N2CCC(C(=O)N3CCc4ccccc4C3)CC2)cc1OC | 18500 (active) |
| O=C(Nc1ccccc1)c1ccc2nsnc2c1 | 16300 (active) |
| COc1cccc(-c2cnc(C(O)c3ccccc3OC)[nH]2)c1 (configuration not stated) | 4140 (inactive) |
| CN(Cc1ccccc1)C(=O)C(=O)c1cn(CC(=O)N2CCCC2)c2ccccc12 | 5870 (inactive) |
| O=c1cc(C(F)(F)F)[nH]c(=O)n1C1CCCCC1 | 24200 (active) |
| COc1ccc(OCC(=O)OCCN(C)C)cc1 | 2140 (inactive) |
| CC1=NNC(=O)C1CC(=O)N/N=C/c1ccncc1 (configuration not stated) | 4920 (inactive) |
| Cc1ccc(-n2c(O)c(C=NCC3CCCO3)c(=O)[nH]c2=O)c(C)c1 (configuration not stated) | 6540 (inactive) |
| Cn1c(CC(=O)Nc2ccc(F)cc2)nnc1SCC(=O)NC1CCCCC1 | 3940 (inactive) |
| CCc1ccc2ncc(C(=O)c3ccccc3)c(N3CCOCC3)c2c1 | 6180 (inactive) |

| Compound | fluorescence intensity |
| --- | --- |
| CC(=O)c1c(C)oc2ccc(NS(=O)(=O)c3ccccc3)cc12 | 5190 (inactive) |
| CCn1c2ccccc2c2cc(NC(=O)C/C(C)=N/NC(=O)c3ccccc3N)ccc21 | 23100 (active) |
| CC(C)C(OC(=O)c1cccs1)C(=O)NC1CCCCC1 (configuration not stated) | 9640 (inactive) |
| Cc1ccc(C(=O)Nc2ccccc2C(=O)NC2CCCCC2)cc1S(=O)(=O)N1CCOCC1 | 16600 (active) |
| CC(C)(O)C#Cc1ccc(CNC[C@H]2O[C@@H](n3cnc4c(=O)[nH]c(N)nc43)[C@H](O)[C@@H]2O)s1 | 6310 (inactive) |
| C#Cc1ccc(NC(=O)C2(C)CCN2C(=O)Cc2ccc(-c3ccccc3)cc2)cc1 (configuration not stated) | 3720 (inactive) |
| CCN(CC)c1ncnc2c1ncn2[C@H]1CN(Cc2cccs2)C[C@@H](CO)O1 | 3720 (inactive) |
| COc1ccc2oc(=N)c(C(=O)Nc3ccc(Br)cc3)cc2c1 | 2900 (inactive) |
| COc1ccc(CCn2c(NCCCN3CCOCC3)nc3c2c(=O)[nH]c(=O)n3C)cc1 | 4180 (inactive) |
| Cn1cnc(S(=O)(=O)Nc2ccc3c(c2)OCCO3)c1 | 3290 (inactive) |
| CCn1c(=O)cc(SCC(=O)NCc2ccc3c(c2)OCO3)c2ccccc21 | 23400 (active) |
| COc1ccc(N(Cc2cc3ccc(C)cc3[nH]c2=O)S(=O)(=O)c2ccccc2)cc1 | 4310 (inactive) |
| O=C1c2ccccc2C(=O)N1CCCc1nc(-c2ccccc2)no1 | 21200 (active) |
| O=C1CCC(C(=O)N2CCC(O)(c3ccccc3)CC2)CN1CCc1ccccc1 (configuration not stated) | 5620 (inactive) |
| CC1(C)C(C=C(Cl)Cl)C1C(=O)NC(O)C(=O)c1ccccc1 (configuration not stated) | 3770 (inactive) |
| Cc1cc(Cl)nc(NC(=O)Nc2cccc(Cl)c2)n1 | 3440 (inactive) |
| CCCc1nc2oc3c(=O)[nH]cnc3c2c2c1COC(C)(C)C2 | 3850 (inactive) |
| CCn1c(Cc2cccs2)nnc1SCC(=O)c1ccc(C)cc1 | 23000 (active) |
| CCOC(=O)c1cccc(NC(=O)CCOc2ccccc2)c1 | 3720 (inactive) |
| Cc1ccc(S(=O)(=O)NC(C)C(=O)Nc2ccccc2C(=O)N2CCCC2)cc1 (configuration not stated) | 3260 (inactive) |
| Cc1ccn(CC(=O)NC2CCCN(Cc3ccccc3F)C2)n1 (configuration not stated) | 3870 (inactive) |
| CN(C)S(=O)(=O)N1CCN(c2ccc([N+](=O)[O-])cc2)CC1 | 4070 (inactive) |
| Cc1ccc(C(=O)Nc2sc(Cc3ccc4c(c3)OCO4)c(C)c2C(N)=O)cc1 | 5510 (inactive) |

| Compound | fluorescence intensity |
| --- | --- |
| CC(C)(C)OC(=O)N(Cc1ccccc1)Cc1ccc(OCc2cccc(NC(=O)c3ccccc3)c2)cc1 | 3640 (inactive) |
| CCOC(=O)C1CCCN(C(=O)c2ccc(C)c(F)c2)CC1 (configuration not stated) | 3730 (inactive) |
| COc1ccc(OC)c(NC(=O)c2cc(-c3cc(F)ccc3OCC3CCCO3)n[nH]2)c1 (configuration not stated) | 3690 (inactive) |
| Cc1ccc(-c2nc(C)sc2CC(=O)OCC(=O)Nc2c(F)cccc2F)cc1 | 2600 (inactive) |
| COc1cccc(CNc2nc(NCc3ccccc3OC)nc3ccsc23)c1 | 2990 (inactive) |
| COCCN1C(=O)N(c2ccc(Cl)cc2)C(=O)C1CC(=O)Nc1cc(OC)cc(OC)c1 (configuration not stated) | 3750 (inactive) |
| CC(C)CCC(C)NC(=O)c1ccc2nccnc2c1 (configuration not stated) | 4050 (inactive) |
| CC(=O)NC(=S)NNC(=O)c1ccc(Br)cc1 | 4310 (inactive) |
| COc1cc(Cl)c(C)cc1NC(=O)CSc1nnc(-c2cccnc2)n1Cc1ccco1 | 20700 (active) |
| CCC(=O)N1CCC(C)(C(=O)Nc2cc(OC)c(OC)c(OC)c2)C1 (configuration not stated) | 3060 (inactive) |
| CC(=O)Nc1cnc(-c2ccc(O)cc2C)cn1 | 3960 (inactive) |
| CCCOc1ccc(C2NC(=O)NC(c3ccccc3)=C2C(C)=O)cc1OCC (configuration not stated) | 16800 (active) |
| Cc1c(S(=O)(=O)NCc2ccccc2)c(=O)n(C)c(=O)n1C | 4270 (inactive) |
| CCOC(=O)C1CCN(C(=O)Cn2cc(C#N)c3ccccc32)CC1 | 3760 (inactive) |
| Cc1nc(SCC(=O)N2CCc3ccccc3C2)c2c(C)c(C)sc2n1 | 5870 (inactive) |
| CC(=O)Nc1ccc(S(=O)(=O)NC2Cc3ccccc3C2)cc1 | 4250 (inactive) |
| Cc1cc(Br)ccc1NC(=O)CCCOc1cc(=O)n(C)c2ccccc12 | 3350 (inactive) |
| CC1(C)CC(O)C(CCC(O)c2ccccc2)C(C)(C)N1 (configuration not stated) | 2520 (inactive) |
| CCN(CC)C(=O)c1ccc(NC(=O)c2sccc2-c2ccccc2)cc1 | 4580 (inactive) |
| COC(=O)Nc1ccc(S(=O)(=O)N2CCN(CCN3C(=O)C4C5C=CC(C5)C4C3=O)CC2)cc1 (configuration not stated) | 21300 (active) |
| O=C(Nc1ccccn1)C1CCN(S(=O)(=O)c2ccc3c(c2)OCCO3)CC1 | 4090 (inactive) |
| COC(=O)[C@@]1(Sc2ccc(C)cc2)CC(=O)N(c2cccc(SC)c2)[C@@H]1c1ccccc1 | 4090 (inactive) |
| CCCc1[nH]nc2c1C(c1ccc(OC(=O)c3ccco3)cc1)C(C#N)=C(N)O2 (configuration not stated) | 17200 (active) |

Source: PubChem BioAssay AID624483 (NMMLSC, 2012)
